The results in this text go back to PubChem BioAssay (NCATS).

Records with an inconclusive call do not appear. Unmarked numbers belong to inactive results. Active and inactive are the calls of the source. The call rests on the fitted dose curve; in most records, active means well fitted cell-killing curve with a large enough effect; inconclusive means small, poorly fitted or top-dose-only effect, or effect the other way; inactive means no such curve, though single readings can be large or run the other way.
Potency means the concentration at half of the fitted maximal effect.

The experiment is described as follows: Viability qHTS for spleen associated tyrosine kinase inhibitor (SYKi) naive MV4-11 cells (AID 1963823). Further: nearly all actives have a fitted effect of over 40% in size. The note with it: MV4-11 AML viability, CellTiter-Glo luminescence, 72 h; series mostly up to 45 µM; viability (% of control): at the top concentration. The method in brief:
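Read-out: CellTiter-Glo luminescence. Exposure: 72 hr, 37 C, 5% CO2, 95% humidity. Cells: MV4-11 without SYK inhibitor history, 500/well, qHTS format.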
As for `O=C(Nc1ccc(C(O)(C(F)(F)F)C(F)(F)F)cc1)c1ccc(C(F)(F)F)cc1`, the Potency is 1.84 µM (active). As for `COc1cc(C(C)=O)c(OC)c2c1OC(C)(C)C=C2`, the “viability (% of control)” value is 78.3%. Still for that read-out and setting: then `COc1c2c(c(C)c3c1C(=O)OC3)OC1(C)CC(O)C34OC(OC)(CCC3(C)C1C2)OC4(C)CO` (stereo not given), with 55.7% [at 17.3 µM]. As for `Nc1nc2c(cnn2CCCc2ccc(O)cc2)c2nc(-c3ccco3)nn12`, the “viability (% of control)” value is 73.2%. On to `O=C(/C=C/c1ccc(O)cc1)OC1[C@H](O)CC(O)(C(=O)O)C[C@H]1O` (stereo not given in full), for which the “viability (% of control)” value was 63.1%.

For the compound `OC[C@@]1(O)CO[C@@H](OC[C@H]2O[C@@H](Oc3ccccc3)[C@H](O)[C@@H](O)[C@@H]2O)[C@@H]1O`, the “viability (% of control)” value is 77.9%. Take `Cc1cc(C)nc(SCC(=O)Nc2ncc(Cc3cccc4ccccc34)s2)n1`: the Potency is 7.31 µM (active).

`C=CC(C)(CC/C=C(\C)C(=O)OC[C@H]1O[C@@H](OC(C)(C=C)CC/C=C(\C)C(=O)O[C@H]2[C@H](O)[C@@H](O)[C@H](OC(C)(C=C)CC/C=C(\C)C(=O)O)O[C@@H]2CO)[C@H](O)[C@@H](O)[C@@H]1O)O[C@@H]1O[C@H](CO)[C@@H](O)[C@H](O)[C@H]1O` (stereo not given in full): the viability (% of control) was 81.1% [at 9.25 µM].

Take `CC1OC(OC2C(OC3C(O[C@H]4CC[C@@]5(C)C(CC[C@]6(C)C5C(=O)CC5=C7CC(C)(C)CC(O)[C@]7(C)CC[C@]56C)C4(C)C)OC(C(=O)O)C(O)C3O)OCC(O)C2O)C(O)C(O)C1O` (stereo not given in full): the viability (% of control) was 77.2% [at 9.25 µM].

As for `COC(=O)Cc1cc2c(c([N+](=O)[O-])c1)N(C(=O)CC[C@H](N)C(=O)O)CC2`, the “viability (% of control)” value was 85.7%. For the compound `O=C(/C=C/c1ccc(O)cc1)OC[C@H]1O[C@@H](O/C(=C\c2ccccc2)C(=O)O)[C@H](O)[C@@H](O)[C@@H]1O`, the “viability (% of control)” value is 82% [at 17.3 µM].

Regarding `C=C1C(=O)OC2CC(C)=C(C(C)CCCO)C(O)C12` (stereo not given), the “viability (% of control)” value was 61.1%. In the case of `C=C1C(=O)O[C@@H]2/C=C(\C)CC/C=C(\C(=O)O[C@@H]3O[C@H](CO)[C@@H](O)[C@H](O)[C@H]3O)CC[C@@H]12`, the “viability (% of control)” value is 65.6% [at 17.3 µM]. Same read-out and setting: with `COc1ccc(/C=C/C(=O)O[C@@H]2[C@@H](OC(C)=O)[C@@H](OC(C)=O)[C@H](O[C@H]3[C@@H]4C=CO[C@@H](O[C@@H]5O[C@H](CO)[C@@H](O)[C@H](O)[C@H]5O)[C@@H]4[C@@]4(CO)O[C@@H]34)O[C@H]2C)cc1O` the figure was 72.8% [at 17.3 µM].

As for `CCC(=O)O[C@H]1C(C)(C)[C@H]([C@@H](O)C(=O)OC)[C@]2(C)C(=O)[C@@]1(O)[C@H]1O[C@]13C1CC(=O)O[C@@H](c4ccoc4)[C@]1(C)CCC32` (stereo not given in full), the “viability (% of control)” value was 30.2% [at 17.3 µM].

In the case of `C[C@@H]1CCC2C(C)(C)[C@H](O)[C@H](O)C[C@]2(C)[C@@]12Cc1c(O)cc3c(c1O2)CN(CCCC(=O)O)C3=O` (stereo not given in full), the “viability (% of control)” value is 73.3% [at 17.3 µM].

For the compound `O=S1(=O)CCN(Cc2cc(NCC3CCOCC3)c3[nH]c(-c4ccccc4)cc3c2)CC1`, the “viability (% of control)” value was 3.26%. As to `COc1ccc(CNCc2cccc3ccccc23)cc1`, the “viability (% of control)” value is 57.1%. The same measure, in the same setting: then `CC1(CCOC2OC(CO)C(O)C(O)C2O)CCC23OC2(C1)C(O)CC1C(C)(C(=O)O)CCCC13C` (stereo not given), with 66.3% [at 17.3 µM]; and `COc1cc(C)c(C(=O)O[C@H]2[C@@H](OC(C)=O)[C@H](n3ccc(=O)[nH]c3=O)O[C@@H]2CO)c(OC)c1`, with 79% [at 17.3 µM].

Take `COc1cc(C(C)=O)ccc1O[C@@H]1O[C@H](CO[C@@H]2O[C@@H](C)[C@H](O)[C@@H](O)[C@H]2O)[C@@H](O)[C@H](O)[C@H]1O`: the “viability (% of control)” value was 75.7% [at 17.3 µM]. Same read-out and setting: with `C[n+]1ccc(-c2c3nc(c(-c4cc[n+](C)cc4)c4ccc([nH]4)c(-c4cc[n+](C)cc4)c4nc(c(-c5cc[n+](C)cc5)c5ccc2[nH]5)C=C4)C=C3)cc1` the figure was 65.8%; with `O=C(Nc1ccn(Cc2c(F)cccc2C(F)(F)F)n1)c1c(F)cccc1F`, 72.8% [at 9.25 µM]. On the same count and under the same terms, then `C=C(CC/C=C(\C)C(=O)O)C1(O)CC=C(C)CC1` (stereo not given), with 79.6%; and `C=C[C@@]12COC(=O)C(=C)[C@@H]1[C@@H](O)[C@H](C(=C)C(=O)OC)[C@@H](O)C2`, with 5.71%. As for `COc1cc(C2Oc3c(OC)cc(CCCO)cc3C2CO)ccc1O` (stereo not given), the “viability (% of control)” value was 71.4%. The same measure, in the same setting: then `CC(=O)C1=C(O)C=C2Oc3c(C(C)=O)c(O)c(C)c(O)c3[C@]2(C)C1=O`, with 85.3%.

Take `CC1(C(=O)O)CCCC2(C)C3CCC4CC3(CCC12)CC4=O` (stereo not given): the Potency was 13 µM (active). For `C/C=C(\C)C(=O)O[C@@H](C)[C@H]1CC[C@]2(O)C3CCC4C[C@@H](OC5CC(OC)C(OC6CC(OC)C(OC7CC(OC)C(OC8OC(C)C(OC9OC(CO)C(O)C(O)C9O)C(OC)C8O)C(C)O7)C(C)O6)C(C)O5)CC[C@]4(C)C3[C@H](O)[C@@H](O)[C@]12C` (stereo not given in full), the viability (% of control) was 34.7% [at 9.25 µM]. Same read-out and setting: with `CC1=CC(=O)C(C(C)C)=CC1=O` the figure was 81.2%.

For the compound `NC1Nc2ccccc2C1(N)CC1NC(=O)C(Cc2ccccc2)NC(=O)C(Cc2ccccc2)NC1=O` (stereo not given), the “viability (% of control)” value was 62.1% [at 17.3 µM]. The same measure, in the same setting: with `O=[N+]([O-])c1cccc(S(=O)(=O)NCCNS(=O)(=O)c2cccc([N+](=O)[O-])c2)c1` the figure was 64%.

As for `CCC(C)C(=O)O[C@H]1[C@@H](OC(=O)c2ccoc2)C[C@](C)(O)[C@]23OC(C)(C)[C@H](C[C@H](OC(=O)c4ccoc4)[C@]12COC(C)=O)[C@H]3OC(C)=O` (stereo not given in full), the “viability (% of control)” value was 65.9% [at 17.3 µM]. Still for that read-out and setting: then `COc1cc(C2Oc3c(O)cc(CCCO)cc3C2CO)ccc1O[C@H]1O[C@H](C)[C@@H](O)[C@H](O)[C@@H]1O` (stereo not given in full), with 90.3% [at 17.3 µM]. Still for that read-out and setting: then `C=C1[C@H](OC(C)=O)[C@H]2[C@@H](OC(C)=O)C(C)C[C@]2(OC(C)=O)C(=O)[C@H](C)/C=C/C(C)(C)C(=O)[C@H](OC(=O)C(C)C)[C@H]1OC(C)=O` (stereo not given in full), with 56.2% [at 17.3 µM].

On to `O=C(O)[C@H](Cc1ccccc1)Oc1ccc(-c2ccccc2)cc1`, for which the “viability (% of control)” value was 57.5%. Same read-out and setting: then `CC1(C)CC[C@]2(C(=O)O)CC[C@]3(C)C(=CCC4[C@@]5(C)CC[C@H](O[C@@H]6O[C@H](C(=O)O)[C@@H](O[C@@H]7OC[C@@H](O)[C@H](O)[C@H]7O)[C@H](O)[C@H]6O)C(C)(C)C5CC[C@]43C)C2C1O` (stereo not given in full), with 84.2% [at 17.3 µM]. Same read-out and setting: with `CN(C/C=C/C#CC(C)(C)C)Cc1cccc2ccccc12` the figure was 76.8%. Regarding `CN(CCc1ccc(Nc2ncc(-c3cccnc3)s2)cc1)Cc1ccccc1`, the Potency was 0.366 µM (active).

For `C=C1[C@@H](C)[C@H]2[C@H](Cc3c[nH]c4ccccc34)NC(=O)[C@]23C(=O)/C=C/C(=O)[C@H](O)/C(C)=C\[C@@H](C)C/C=C/[C@H]3[C@@H]1O`, the Potency is 2 µM (active).
